PubChem BioAssay (Tox21)
Inconclusive results are not listed. The source made the active and inactive calls. The call rests on the fitted dose curve; in most records, active means well fitted curve in the direction sought with a large enough effect in the repeat runs; inconclusive means weak or mixed curves; inactive means no such curve, though single readings can be large; an effect the other way counts as inactive or inconclusive.

How the values were obtained:
[1] = A CellTox Green Cytotoxicity Assay to monitor cytotoxicity in HEK293 cells - 40 hour (AID 1224871); further: nearly all actives have a fitted effect of over 45% in size
Summary of the method: (§1)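 HEK293 cells premixed with CellTox Green dye were seeded at 600 cells/well and left 5 h at 37 C/5% CO2 before pin transfer of 23 nL compound in DMSO. Fluorescence from dye bound to dead-cell DNA was read during 40 h treatment.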

[2] = qHTS RealTime-Glo MT Cell Viability Assay in HEK293 cells - 16 hour (AID 1224872); further: top concentration of the series differs between compounds; nearly all actives have a fitted effect of over 50% in size
Summary of the method: (§2)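 Luminescence generated by NanoLuc from substrate produced by living HEK293 cells served as the viability signal. Each value reflects the reading at its stated time point during continuous 40 h compound exposure at 37 C.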

[3] = qHTS RealTime-Glo MT Cell Viability Assay in HepG2 cells - 8 hour (AID 1224873); further: nearly all actives have a fitted effect of over 55% in size
Summary of the method: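 HepG2 cells (600/well) mixed with RealTime-Glo MT reagent, settled 5 h at 37 C/5% CO2 before compound addition. Nonlytic NanoLuc luminescence from viable-cell prosubstrate reduction read repeatedly during 40 h treatment at 37 C.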

[4] = qHTS RealTime-Glo MT Cell Viability Assay in HEK293 cells - 40 hour (AID 1224874); details: RealTime-Glo luminescence; max response: hits give low values; further: nearly all actives have a fitted effect of over 50% in size
Summary of the method: (§3)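 HEK293 cells mixed with RealTime-Glo reagents (NanoLuc plus cell-permeant prosubstrate) at 600 cells/well, preincubated 5 h at 37 C/5% CO2, then given 23 nL compound in DMSO. Nonlytic luminescence from viable cells was read at 0, 8, 16, 24, 32 and 40 h.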

[5] = A CellTox Green Cytotoxicity Assay to monitor cytotoxicity in HEK293 cells - 24 hour (AID 1224875); further: series mostly up to about 77 µM; nearly all actives have a fitted effect of over 45% in size
Summary of the method: as §1

[6] = A CellTox Green Cytotoxicity Assay to monitor cytotoxicity in HepG2 cells - 16 hour (AID 1224876); further: nearly all actives have a fitted effect of over 45% in size
Summary of the method: (§4)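 HepG2 cells were seeded together with the CellTox Green dye at 600 cells/well, left 5 h at 37 C/5% CO2, then given compounds in DMSO. Fluorescence from dye bound to dead-cell DNA was read repeatedly over 40 h of treatment at 37 C.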

[7] = qHTS RealTime-Glo MT Cell Viability Assay in HepG2 cells - 32 hour (AID 1224877); further: nearly all actives have a fitted effect of over 55% in size
Summary of the method: (§5)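 Tox21 10K library screened in qHTS format on HepG2 cells carrying RealTime-Glo reagents. Compounds were added after a 5 h preincubation, and the luminescent signal from continuous culture was measured repeatedly during 40 h treatment.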

[8] = A CellTox Green Cytotoxicity Assay to monitor cytotoxicity in HepG2 cells - 24 hour (AID 1224878); further: nearly all actives have a fitted effect of over 45% in size
Summary of the method: as §4

[9] = A CellTox Green Cytotoxicity Assay to monitor cytotoxicity in HepG2 cells - 40 hour (AID 1224879); further: nearly all actives have a fitted effect of over 40% in size
Summary of the method: as §4

[10] = qHTS RealTime-Glo MT Cell Viability Assay in HEK293 cells - 0 hour (AID 1224880)
Summary of the method: as §3

[11] = A CellTox Green Cytotoxicity Assay to monitor cytotoxicity in HEK293 cells - 32 hour (AID 1224881); further: nearly all actives have a fitted effect of over 40% in size
Summary of the method: as §1

[12] = A CellTox Green Cytotoxicity Assay to monitor cytotoxicity in HepG2 cells - 0 hour (AID 1224882); further: nearly all actives have a fitted effect of over 35% in size
Summary of the method: as §4

[13] = A CellTox Green Cytotoxicity Assay to monitor cytotoxicity in HepG2 cells - 32 hour (AID 1224883); further: nearly all actives have a fitted effect of over 50% in size
Summary of the method: as §4

[14] = A CellTox Green Cytotoxicity Assay to monitor cytotoxicity in HEK293 cells - 8 hour (AID 1224884); further: nearly all actives have a fitted effect of over 35% in size
Summary of the method: as §1

[15] = qHTS RealTime-Glo MT Cell Viability Assay in HepG2 cells - 16 hour (AID 1224885); further: nearly all actives have a fitted effect of over 50% in size
Summary of the method: as §5

[16] = qHTS RealTime-Glo MT Cell Viability Assay in HEK293 cells - 24 hour (AID 1224886)
Summary of the method: as §2

[17] = qHTS RealTime-Glo MT Cell Viability Assay in HEK293 cells - 8 hour (AID 1224887)
Summary of the method: as §3

[18] = A CellTox Green Cytotoxicity Assay to monitor cytotoxicity in HEK293 cells - 16 hour (AID 1224888); further: nearly all actives have a fitted effect of over 35% in size
Summary of the method: as §1

[19] = A CellTox Green Cytotoxicity Assay to monitor cytotoxicity in HepG2 cells - 8 hour (AID 1224890); further: nearly all actives have a fitted effect of over 45% in size
Summary of the method: as §4

[20] = qHTS RealTime-Glo MT Cell Viability Assay in HepG2 cells - 0 hour (AID 1224889); further: nearly all actives have a fitted effect of over 50% in size
Summary of the method: as §5
On the % scale 0 is the no-effect control and ±100 the full control effect.

O=C1CN2CCOC2(c2ccccc2Cl)c2cc(Cl)ccc2N1 (stereo not drawn)
inactive: Potency [1] | Potency [2] | Potency [3] | max response [4] -7.26% | Potency [5] | Potency [6] | Potency [7] | Potency [8] | Potency [9] | outcome [10] | Potency [11] | outcome [12] | Potency [13] | Potency [14] | Potency [15] | Potency [16] | Potency [17] | Potency [18] | Potency [19]

CCCCC(=O)Cl
inactive: Potency [1] | Potency [2] | Potency [3] | max response [4] 5.77% | Potency [5] | Potency [6] | Potency [7] | Potency [8] | Potency [9] | outcome [10] | Potency [11] | outcome [12] | Potency [13] | Potency [14] | Potency [16] | Potency [17] | Potency [18] | Potency [20] | Potency [19]

Nc1ccccc1Cl
inactive: Potency [1] | Potency [2] | Potency [3] | max response [4] 15.7% | Potency [5] | Potency [6] | Potency [7] | Potency [8] | Potency [9] | outcome [10] | Potency [11] | outcome [12] | Potency [13] | Potency [14] | Potency [15] | Potency [16] | Potency [17] | Potency [18] | Potency [19]

COC(=O)COc1ccc(Cl)cc1Cl
inactive: Potency [1] | Potency [2] | Potency [3] | max response [4] 0.13% | Potency [5] | Potency [6] | Potency [7] | Potency [8] | Potency [9] | outcome [10] | Potency [11] | outcome [12] | Potency [13] | Potency [14] | Potency [15] | Potency [16] | Potency [17] | Potency [18] | Potency [19]

ClC(Br)Br
inactive: Potency [1] | Potency [2] | Potency [3] | max response [4] 9.83% | Potency [5] | Potency [6] | Potency [7] | Potency [8] | Potency [9] | outcome [10] | Potency [11] | outcome [12] | Potency [13] | Potency [14] | Potency [15] | Potency [16] | Potency [18] | Potency [20] | Potency [19]

BrCCCCCCBr
inactive: Potency [1] | Potency [2] | Potency [3] | max response [4] 2.7% | Potency [5] | Potency [6] | Potency [7] | Potency [8] | Potency [9] | outcome [10] | Potency [11] | outcome [12] | Potency [13] | Potency [14] | Potency [16] | Potency [17] | Potency [18] | Potency [20] | Potency [19]

CNC(=O)Oc1ccccc1C1OCCO1
inactive: Potency [1] | Potency [2] | Potency [3] | max response [4] -0.764% | Potency [5] | Potency [6] | Potency [7] | Potency [8] | Potency [9] | outcome [10] | Potency [11] | outcome [12] | Potency [13] | Potency [14] | Potency [15] | Potency [16] | Potency [17] | Potency [18] | Potency [19]

C=C(C)CN(CC)c1c([N+](=O)[O-])cc(C(F)(F)F)cc1[N+](=O)[O-]
inactive: Potency [1] | Potency [2] | Potency [3] | max response [4] 0.654% | Potency [5] | Potency [6] | Potency [7] | Potency [8] | Potency [9] | outcome [10] | Potency [11] | outcome [12] | Potency [13] | Potency [14] | Potency [15] | Potency [16] | Potency [18] | Potency [20] | Potency [19]

CC(Cl)(Cl)[N+](=O)[O-]
inactive: Potency [1] | Potency [2] | Potency [3] | max response [4] 2.41% | Potency [5] | Potency [6] | Potency [7] | Potency [8] | Potency [9] | outcome [10] | Potency [11] | outcome [12] | Potency [13] | Potency [14] | Potency [15] | Potency [16] | Potency [18] | Potency [19]

CCCSC(=O)N(CCC)CCC
inactive: Potency [1] | Potency [2] | Potency [3] | max response [4] 7.77% | Potency [5] | Potency [6] | Potency [7] | Potency [8] | Potency [9] | outcome [10] | Potency [11] | outcome [12] | Potency [13] | Potency [14] | Potency [15] | Potency [16] | Potency [18] | Potency [20] | Potency [19]

CCCCOC(=O)c1ccccc1C(=O)O
inactive: Potency [1] | Potency [2] | Potency [3] | max response [4] 1.78% | Potency [5] | Potency [6] | Potency [7] | Potency [8] | Potency [9] | outcome [10] | Potency [11] | outcome [12] | Potency [13] | Potency [14] | Potency [16] | Potency [17] | Potency [18] | Potency [20] | Potency [19]

Fc1cc(Br)ccc1CBr
inactive: Potency [1] | Potency [2] | Potency [3] | max response [4] -0.0441% | Potency [5] | Potency [6] | Potency [7] | Potency [8] | Potency [9] | outcome [10] | Potency [11] | outcome [12] | Potency [13] | Potency [14] | Potency [15] | Potency [16] | Potency [18] | Potency [19]

N#CCBr
inactive: Potency [1] | Potency [2] | Potency [3] | max response [4] 6.36% | Potency [5] | Potency [6] | Potency [7] | Potency [8] | Potency [9] | outcome [10] | Potency [11] | outcome [12] | Potency [13] | Potency [14] | Potency [15] | Potency [16] | Potency [18] | Potency [20] | Potency [19]

CCCCN(CCCCO)N=O
inactive: Potency [1] | Potency [2] | Potency [3] | max response [4] 3.79% | Potency [5] | Potency [6] | Potency [7] | Potency [8] | Potency [9] | outcome [10] | Potency [11] | outcome [12] | Potency [13] | Potency [14] | Potency [15] | Potency [16] | Potency [18] | Potency [20] | Potency [19]

COC(=O)c1ccccc1S(=O)(=O)NC(=O)N(C)c1nc(C)nc(OC)n1
inactive: Potency [1] | Potency [2] | Potency [3] | max response [4] 10.1% | Potency [5] | Potency [6] | Potency [7] | Potency [8] | Potency [9] | outcome [10] | Potency [11] | outcome [12] | Potency [13] | Potency [14] | Potency [15] | Potency [16] | Potency [17] | Potency [18] | Potency [19]
